This is part of a sample that, as a whole, favours compounds with a hit. Of some 83,000 tested, about 20% had one in any assay.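 Step 1: grow cells in 96-well plates. Step 2: add test compound at a single concentration. Step 3: incubate 48 h. Step 4: record percent growth.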 Values without a mark were called inactive. The source made the active and inactive calls. How the source made its calls: active means growth percent below 10; inactive means the rest.
How the values were obtained:
Test in all cases: NCI-60 one-dose screen, 48 h (100 = growth as untreated, 0 = no growth, -100 = all killed)
Conditions in all cases: 10 µM unless noted
[1] = system: SK-MEL-2 melanoma
[2] = system: EKVX NSCLC
[3] = system: SN12C renal
[4] = system: UO-31 renal
[5] = system: TK-10 renal
[6] = system: ACHN renal
[7] = system: CAKI-1 renal
[8] = system: A498 renal
[9] = system: CCRF-CEM leukemia
[10] = system: MOLT-4 leukemia
[11] = system: SR leukemia
[12] = system: RPMI-8226 leukemia
[13] = system: OVCAR-8 ovarian
[14] = system: OVCAR-5 ovarian
[15] = system: OVCAR-4 ovarian
[16] = system: SK-OV-3 ovarian
[17] = system: IGROV1 ovarian
[18] = system: OVCAR-3 ovarian
[19] = system: HS 578T breast
[20] = system: NCI/ADR-RES ovarian

Structure (SMILES)	growth [1]	growth [2]	growth [3]	growth [4]	growth [5]	growth [6]	growth [7]	growth [8]	growth [9]	growth [10]	growth [11]	growth [12]	growth [13]	growth [14]	growth [15]	growth [16]	growth [17]	growth [18]	growth [19]	growth [20]
CCCc1cc2c(cc1Br)OCO2	98%	94.4%	97.3%	95%	100%	105%	104%	98.6%	96.5%	110%	111%	113%	96.1%	96.5%	114%	103%	111%	113%	99.8%	–
N/C(=N\N=C\c1cc2ccccc2s1)N/N=C/c1cc2ccccc2s1	109%	95.6%	96.9%	87.7%	115%	107%	95.3%	96.5%	99.2%	101%	96.8%	99.8%	107%	104%	102%	94.3%	93.7%	107%	102%	103%
COc1cc(/C=C/C(=O)c2ccc(Nc3ncnc4ccccc34)cc2)cc(OC)c1	112%	79.3%	71.3%	51.2%	79.1%	76.8%	69.3%	85.9%	20.6%	19.1%	0.253% (active)	2.26% (active)	57.5%	101%	79.8%	128%	60.2%	36.4%	82.4%	73.6%
COc1ccc(C(=O)c2cc3c(N)c(C(=O)Nc4cccc(OC)c4)sc3nc2C)cc1	27.9%	35.3%	28.1%	49.3%	57.1%	41.2%	45.8%	-1.41% (active)	7.12% (active)	15.8%	-2.44% (active)	15.2%	15%	46.8%	49.5%	36.5%	37.6%	1.93% (active)	24.6%	–
COc1cc2nc(Cc3ccc(C)cc3)[nH]c(=O)c2cc1OC	123%	109%	99.6%	97.5%	292%	110%	129%	90.6%	1.89% (active)	95%	100%	88.2%	104%	102%	108%	113%	109%	109%	100%	102%
COc1cc(C2CC(c3cccc(Nc4ccncc4)c3)=NN2C(C)=O)cc(OC)c1OC (stereo unspecified)	99.1%	87.5%	94%	89.1%	97.7%	99.5%	78.9%	94.1%	92.7%	84.4%	27.3%	94.4%	97%	98.9%	83.8%	90.6%	89.2%	96.3%	86%	–
COc1cc(-c2nc3sccn3c2-c2ccnc(NCCNS(=O)(=O)c3ccc(F)cc3)n2)ccc1F	-38.3% (active)	23.6%	15.1%	-11.1% (active)	20.2%	0.0766% (active)	8.83% (active)	22.5%	2.47% (active)	-15.4% (active)	8.1% (active)	-39.4% (active)	-9.78% (active)	56%	10.8%	22.9%	3.95% (active)	25.3%	28.4%	–
Cc1nc2sc(C(=O)Nc3cccc(Br)c3)c(N)c2cc1C(=O)c1ccc(C(F)(F)F)cc1	104%	87.7%	71%	86.3%	90.8%	49.7%	79.8%	109%	82.1%	94.7%	47%	88.6%	72.7%	82.3%	6.24% (active)	91.7%	73.8%	83.2%	40.7%	–
COc1cccc2c1C(=O)c1c(O)c3c(c(O)c1C2=O)C[C@@](O)(C(=O)CO)C[C@@H]3O[C@H]1C[C@H](N)[C@@H](O)[C@H](C)O1	-72.9% (active)	3.85% (active)	10%	11.8%	6.82% (active)	-36.9% (active)	25.1%	-67.3% (active)	-20.5% (active)	-0.0958% (active)	-2.27% (active)	6.05% (active)	7.14% (active)	15.2%	7.72% (active)	7.22% (active)	18.4%	-0.462% (active)	-18.2% (active)	–
Clc1cc(Cl)cc(N2N=C(c3cccc(Nc4ccncc4)c3)CC2c2ccc(Br)cc2)c1 (stereo unspecified)	99.2%	67.8%	58.3%	52.1%	71.4%	46.3%	48.2%	88.8%	-12.9% (active)	3.97% (active)	3.33% (active)	21.3%	-13.7% (active)	77.2%	2.37% (active)	83.3%	12.3%	57.6%	46.7%	51.2%
CS(=O)(=O)c1ccc(-c2cc3c(oc2=O)-c2ccccc2OC3O)cc1 (stereo unspecified)	99.2%	98.4%	104%	74%	99.9%	98.6%	75.4%	87.7%	58.9%	86.3%	103%	90.6%	95.9%	98.2%	94%	92.8%	102%	88.2%	88.5%	–
Cc1ccccc1-c1cc(Cc2ccc(F)cc2)c(=O)[nH]n1	122%	81.8%	148%	70.5%	122%	105%	54.4%	117%	-50.9% (active)	58.1%	-21.2% (active)	50.9%	90.4%	106%	103%	98.2%	97.4%	104%	99.9%	–
CC1=CC[C@@H]2CC[C@]3(C)[C@H](CC[C@@H]4[C@@]5(C)CCCNC(C)(C)[C@@H]5CC[C@]43C)[C@H]2[C@@H]1C	94.6%	84.5%	48.3%	55.7%	80.5%	8.91% (active)	30.4%	60.2%	5.21% (active)	-8.43% (active)	5.05% (active)	-32.8% (active)	-87.3% (active)	41.1%	-41% (active)	103%	40.5%	-28.9% (active)	92.9%	-45.1% (active)
CCOC(=O)c1c(SC)nn(-c2cc(=O)[nH]c3ccc(Br)cc23)c1N	99%	88.2%	108%	81%	110%	98.3%	87.2%	110%	111%	111%	91%	101%	95.6%	112%	86.2%	98.5%	102%	105%	91.8%	–
COc1ccc(C2CC(c3cccc(Nc4ccncc4)c3)=NN2c2cc(Cl)cc(Cl)c2)cc1 (stereo unspecified)	91.1%	81.9%	70.8%	53.7%	63.2%	51.7%	33.3%	95.7%	7.35% (active)	-2.82% (active)	2.77% (active)	14.9%	-31.8% (active)	82.5%	28.2%	75%	17.3%	49%	56.7%	66.8%
Cn1c(COC(=O)NCCn2ccnc2)nc2c(N3CCOCC3)nc(-c3ccccc3)nc21	-69.6% (active)	-64.5% (active)	-90.3% (active)	-100% (active)	-83.3% (active)	-100% (active)	-94.2% (active)	-24.2% (active)	-17.9% (active)	-10.3% (active)	1.63% (active)	-29.4% (active)	-12.9% (active)	-91% (active)	-87.8% (active)	50.2%	-96% (active)	-89.7% (active)	-33% (active)	-1.95% (active)
